The source of these data is PubChem BioAssay (Tox21).

Unmarked numbers belong to inactive results. Calls of active or inactive are those of the source. Calls come from the whole dose curve; as a rule, active = well fitted curve in the direction sought with a large enough effect in the repeat runs; inconclusive = weak or mixed curves; inactive = flat fitted curve, though single readings scatter.
% is set by controls: 0 for no effect and ±100 for the full control effect.

This experiment is described as follows: qHTS assay to test for compound auto fluorescence at 535 nm (green) in HEK293 cell free culture (AID 720682). Particulars: cell-free medium, green autofluorescence 485/535 nm, stronger effect = higher value; series mostly up to 91.3 µM. An excerpt: U.S. Tox21 Program National Center for Advancing Translational Sciences [NCATS] NIH Chemical Genomics Center [NCGC] U.S. Environmental Protection Agency [EPA] National Institutes of Environmental Health Sciences [NIEHS] National Toxicology Program [NTP] U.S. Food and Drug Administration [FDA] Tox21 Assay Overview: Compound auto fluorescence often interferes with screening of the compound library against various biological targets and signaling pathways. Some of these compounds may have fluorophoric properties. Such properties may interfere with the assay outputs resulting in false positives and/or negatives. To decrease such complications and ensure the compound activities are relevant in terms of biological response, the Tox21 10K compound library was screened for auto fluorescence. From the fluorophores used as reporter signals in our screening assays, the auto fluorescence equivalencies of compounds against three fluorophores have been evaluated: Triamterene, Fluorescein and Rose Bengal sodium for blue, green and red fluorescence, respectively. The fluorescence intensities were measured using Excitation/Emission wavelengths at 405/460nm, 485/535nm and 540/590nm for blue, green and red labels, respectively. This assay includes the green fluorescence data.
Tox21 Assay Protocol Summary: 5 uL of culture medium (DMEM containing 10% FBS) per well was dispensed into black wall/clear bottom 1536-well plates using a Multidrop Combi Dispenser (ThermoFisher Scientific, Waltham, MA). After 23 nL compound or DMSO vehicle was transferred into assay plate by a pintool work station (Kalypsys, San Diego, CA), fluorescence intensities in the assay plates were measured by an Envision (PerkinElmer, Shelton, CT) plate reader using three labels for measuring blue, green and red fluorescence at […] 460, 535 and 590nm respectively.
Background: In qHTS, concentration-response curves come from the screen itself.
`COc1ccccc1Oc1c(NS(=O)(=O)c2ccc(C(C)(C)C)cc2)nc(-c2ncccn2)nc1OCCO`: the result was inactive.

Regarding `CC(C)C=O`, the outcome was inactive.

As to `O=C1c2ccccc2C(=O)N1CCc1noc(-c2ccc(CN3CCCCCC3)s2)n1`, the compound was called inactive.

Regarding `CCCCCCCCOc1ccc(C(=O)O)cc1`, the compound was classed as inactive.

On to `C=C/C(C)=C/C/C=C(\C)CCC=C(C)C`, for which the compound was called inactive.

On to `CC(=O)Oc1ccc([N+](=O)[O-])cc1CCl`, for which the outcome was inactive.

`Clc1cc(Cl)nc(Cl)n1`: the compound was called inactive.

Take `CC1=C(CC=O)C(C)(C)CCC1`: the compound was classed as inactive.

In the case of `OC[C@H]1O[C@@H](n2cnc3c(=S)nc[nH]c32)[C@H](O)[C@@H]1O`, the result was inactive.

On to `CCC(C)COC(C)=O` (stereo not given), for which the compound was classed as inactive.

`Cc1ccc(C(C)(C)O)cc1`: the outcome was inactive.

For the compound `O=C(O)CCCCCCCCCCCBr`, the result was inactive.

In the case of `CCCCCC[C@@H](O)C/C=C\CCCCCCCC(=O)O`, the compound was called inactive.

Turning to `OCCOCC#CCOCCO`, the compound was classed as inactive.

`C[C@]1(Cn2ccnn2)[C@H](C(=O)O)N2C(=O)C[C@H]2S1(=O)=O`: the compound was classed as inactive.

On to `C=C1c2cccc(O)c2C(O)=C2C(=O)[C@]3(O)C(O)=C(C(N)=O)C(=O)[C@@H](N(C)C)[C@@H]3[C@@H](O)[C@H]12`, for which the activity change was -0.0974% [at 18.6 µM].

Turning to `O=c1c(O)c(-c2ccc(O)cc2)oc2cc(O)cc(O)c12`, the outcome was inactive.

Turning to `Cc1cc(O)ccc1O`, the result was inactive.

As for `C=Cc1ccc(S(=O)(=O)O)cc1`, the compound was classed as inactive.

For the compound `CN1C(C(=O)Nc2ccccn2)=C(O)c2sccc2S1(=O)=O`, the activity change is -0.011% [at 18.6 µM].

Regarding `CC1(C)O[C@@H]2C[C@H]3[C@@H]4C[C@H](F)C5=CC(=O)C=C[C@]5(C)[C@H]4[C@@H](O)C[C@]3(C)[C@]2(C(=O)CO)O1`, the activity change was -0.178% [at 18.6 µM].

Turning to `Cc1c(C)c2c(c(C)c1OC(=O)CCC(=O)OCCO)CC[C@@](C)(CCC[C@H](C)CCC[C@H](C)CCCC(C)C)O2`, the compound was called inactive.

With `CCCCCCCCN`, the outcome was inactive.

On to `O=C(/C=C/c1ccc(O)c(O)c1)O[C@@H]1C[C@@](OC(=O)/C=C/c2ccc(O)c(O)c2)(C(=O)O)C[C@@H](O)[C@@H]1O`, for which the compound was classed as inactive.

As for `COc1cc(C(=O)NCCCCCC(=O)O)cc(OC)c1OC`, the compound was called inactive.

For the compound `CCC(C)(C)OC`, the compound was called inactive.

As for `CC1CC(OC(=O)C(O)c2ccccc2)CC(C)(C)N1C` (stereo not given), the compound was called inactive.

As to `CCCCC(CC)CN` (stereo not given), the compound was classed as inactive.

Regarding `O=[N+]([O-])c1ccc(O/N=C/c2cc(Br)c(O)c(Br)c2)c([N+](=O)[O-])c1`, the outcome was inactive.

`CCOC(=O)c1ccc(OCCN2C[C@H](O)[C@@H](O)[C@H](O)[C@H]2CO)cc1`: the outcome was inactive.

As to `C[C@@H]1CN(CCCn2c3ccccc3c3ccccc32)C[C@H](C)N1`, the result was inactive.

Regarding `NC1[C@H]2CN(c3nc4c(cc3F)c(=O)c(C(=O)O)cn4-c3ccc(F)cc3F)C[C@@H]12` (stereo not given in full), the call was inactive.

With `CC1=C(Br)C(=O)C(Br)=C/C1=C(/c1ccccc1S(=O)(=O)O)c1cc(Br)c(O)c(Br)c1C`, the outcome was inactive.

`CC[C@]1(O)C[C@H]2CN(CCc3c([nH]c4ccccc34)[C@@](C(=O)OC)(c3cc4c(cc3OC)N(C=O)[C@H]3[C@@](O)(C(=O)OC)[C@H](OC(C)=O)[C@]5(CC)C=CCN6CC[C@]43[C@@H]65)C2)C1`: the compound was classed as inactive.

In the case of `COc1ccccc1N1CCN(CCCCNC(=O)c2ccc(-c3ccc(C(C)=O)cc3)cc2)CC1`, the call was inactive.

`CCCCCCCC/C=C\CCCCCCCCCCCC(=O)O`: the result was inactive.

For the compound `CC(C)=CCC1C(=O)N(c2ccccc2)N(c2ccccc2)C1=O`, the call was inactive.

Turning to `CN1C[C@H](C(=O)N[C@]2(C)O[C@@]3(O)[C@@H]4CCCN4C(=O)[C@H](Cc4ccccc4)N3C2=O)C[C@@H]2c3cccc4[nH]cc(c34)C[C@H]21`, the compound was classed as inactive.

Take `C=C(C)C(=O)OCCCCCCCCCCCCC`: the compound was called inactive.

Consider `Brc1cc(Br)c(Oc2cc(Br)c(Br)cc2Br)cc1Br`, for which the compound was called inactive.
